Test results as given in PubChem BioAssay (EPA / NIEHS).
“And” between values parts separate entries of the source, which are not always exact repeats. Identical values can stand only once. Results filed as inconclusive are left out. The source made the active and inactive calls. How the source made its calls: active means hit-call score of the fitted dose curve at least 0.9, where 1 is the maximum; inconclusive means response in the unintended direction; inactive means score below 0.9.

target: human Mitogen-Activated Protein Kinase 1 (MAPK 1), MAPK1 (gene 5594) (UniProt P28482); test: NVS_ENZ_hMAPK1: NovaScreen (NVS) Enzymatic Assay for human Mitogen-Activated Protein Kinase 1 (MAPK 1) (AID 2283175)
Sequence (P28482 whole entry, looked up): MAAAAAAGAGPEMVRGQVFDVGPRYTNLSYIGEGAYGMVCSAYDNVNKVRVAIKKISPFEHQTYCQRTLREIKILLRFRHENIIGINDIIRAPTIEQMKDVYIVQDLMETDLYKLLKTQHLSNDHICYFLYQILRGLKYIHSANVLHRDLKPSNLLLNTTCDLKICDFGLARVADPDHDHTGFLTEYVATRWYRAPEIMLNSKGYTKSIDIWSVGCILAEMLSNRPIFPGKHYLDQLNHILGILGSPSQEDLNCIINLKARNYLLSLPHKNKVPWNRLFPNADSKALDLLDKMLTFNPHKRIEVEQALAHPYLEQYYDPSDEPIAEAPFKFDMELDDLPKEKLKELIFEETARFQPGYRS
Outline: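 Cell-free recombinant human MAPK1 enzymatic assay, fluorescence/electrophoretic mobility shift read at 1 h; loss of signal vs DMSO. Primary screen in duplicate at 25 uM; actives (e.g. ≥30% inhibition) run as concentration-response up to 50 uM.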

Row | SMILES | outcome | AC50
1 | O=C(O)CC(O)(CC(=O)O)C(=O)O | inactive | 
2 | O=C(N[C@H]1CN2CCC1CC2)c1ccc2c(c1)OCCO2 | inactive | 
3 | CCCCCCCCCCCCOS(=O)(=O)O |  | 37.3 µM (active)

target: Mitogen-activated protein kinase 3 (Homo sapiens) (UniProt P27361); test: NVS_ENZ_hMAPK3: NovaScreen (NVS) Enzymatic Assay for human Mitogen-Activated Protein Kinase 3 (MAPK 3) (AID 2283177)
Outline: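 Chemicals were first tested in duplicate at 25 uM, with hits re-run as concentration series (max 50 uM). Recombinant enzyme activity, measured 1 h post-dose in a cell-free format, was read by fluorescence/mobility shift relative to DMSO.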

Row | SMILES | outcome | AC50
4 | O=C(N[C@H]1CN2CCC1CC2)c1ccc2c(c1)OCCO2 | inactive | 
5 | O=C1c2ccccc2C(=O)C1C(=O)C(c1ccccc1)c1ccc(Cl)cc1 (stereo unspecified) | inactive | 
6 | COc1nn(C(=O)NS(=O)(=O)c2ccccc2OC(F)(F)F)c(=O)n1C | inactive | 
7 | N#Cc1cccnc1 | inactive | 
8 | CC(C)O.CC(C)O.OCCN(CCO)CCO.OCCN(CCO)CCO.[Ti] |  | 0.00287 µM (active)

target: human MAP Kinase-Activated Protein Kinase 2 (MAPKAPK2), MAPKAPK2 (gene 9261) (UniProt P49137); test: NVS_ENZ_hMAPKAPK2: NovaScreen (NVS) Enzymatic Assay for human MAP Kinase-Activated Protein Kinase 2 (MAPKAPK2) (AID 2283178)
Sequence (P49137 whole entry, looked up): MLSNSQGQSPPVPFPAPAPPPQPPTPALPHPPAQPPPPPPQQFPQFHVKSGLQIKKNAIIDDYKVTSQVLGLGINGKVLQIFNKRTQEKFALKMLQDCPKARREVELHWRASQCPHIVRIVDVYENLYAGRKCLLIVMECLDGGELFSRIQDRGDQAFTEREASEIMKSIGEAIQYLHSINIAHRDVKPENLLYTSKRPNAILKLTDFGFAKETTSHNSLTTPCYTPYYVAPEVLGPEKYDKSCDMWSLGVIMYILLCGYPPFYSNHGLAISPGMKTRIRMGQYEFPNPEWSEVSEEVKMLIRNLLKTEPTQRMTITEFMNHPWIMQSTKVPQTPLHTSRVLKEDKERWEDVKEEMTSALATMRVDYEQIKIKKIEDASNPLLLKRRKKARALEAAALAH
Outline: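 Chemicals screened in duplicate at 25 uM, then to 50 uM top concentration in concentration-response, against recombinant human MAPKAPK2; substrate conversion read 1 hr post-dosing by fluorescence after electrophoretic mobility-shift separation, loss-of-signal relative to DMSO.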

Row | SMILES | outcome | AC50
9 | O=C(N[C@H]1CN2CCC1CC2)c1ccc2c(c1)OCCO2 | inactive | 
10 | COc1ccccc1N | inactive | 
11 | CCCCCCCCCCCCc1cccc(S(=O)(=O)O)c1 |  | 34.3 µM (active)
12 | N#Cc1cccnc1 | inactive | 
13 | CC(C)O.CC(C)O.OCCN(CCO)CCO.OCCN(CCO)CCO.[Ti] |  | 0.00624 µM (active)

target: human MET Proto-Oncogene, Receptor Tyrosine Kinase (MET), MET (gene 4233) (UniProt P08581); test: NVS_ENZ_hMet: NovaScreen (NVS) Enzymatic Assay for human MET Proto-Oncogene, Receptor Tyrosine Kinase (MET) (AID 2283180)
Sequence (P08581 whole entry, looked up): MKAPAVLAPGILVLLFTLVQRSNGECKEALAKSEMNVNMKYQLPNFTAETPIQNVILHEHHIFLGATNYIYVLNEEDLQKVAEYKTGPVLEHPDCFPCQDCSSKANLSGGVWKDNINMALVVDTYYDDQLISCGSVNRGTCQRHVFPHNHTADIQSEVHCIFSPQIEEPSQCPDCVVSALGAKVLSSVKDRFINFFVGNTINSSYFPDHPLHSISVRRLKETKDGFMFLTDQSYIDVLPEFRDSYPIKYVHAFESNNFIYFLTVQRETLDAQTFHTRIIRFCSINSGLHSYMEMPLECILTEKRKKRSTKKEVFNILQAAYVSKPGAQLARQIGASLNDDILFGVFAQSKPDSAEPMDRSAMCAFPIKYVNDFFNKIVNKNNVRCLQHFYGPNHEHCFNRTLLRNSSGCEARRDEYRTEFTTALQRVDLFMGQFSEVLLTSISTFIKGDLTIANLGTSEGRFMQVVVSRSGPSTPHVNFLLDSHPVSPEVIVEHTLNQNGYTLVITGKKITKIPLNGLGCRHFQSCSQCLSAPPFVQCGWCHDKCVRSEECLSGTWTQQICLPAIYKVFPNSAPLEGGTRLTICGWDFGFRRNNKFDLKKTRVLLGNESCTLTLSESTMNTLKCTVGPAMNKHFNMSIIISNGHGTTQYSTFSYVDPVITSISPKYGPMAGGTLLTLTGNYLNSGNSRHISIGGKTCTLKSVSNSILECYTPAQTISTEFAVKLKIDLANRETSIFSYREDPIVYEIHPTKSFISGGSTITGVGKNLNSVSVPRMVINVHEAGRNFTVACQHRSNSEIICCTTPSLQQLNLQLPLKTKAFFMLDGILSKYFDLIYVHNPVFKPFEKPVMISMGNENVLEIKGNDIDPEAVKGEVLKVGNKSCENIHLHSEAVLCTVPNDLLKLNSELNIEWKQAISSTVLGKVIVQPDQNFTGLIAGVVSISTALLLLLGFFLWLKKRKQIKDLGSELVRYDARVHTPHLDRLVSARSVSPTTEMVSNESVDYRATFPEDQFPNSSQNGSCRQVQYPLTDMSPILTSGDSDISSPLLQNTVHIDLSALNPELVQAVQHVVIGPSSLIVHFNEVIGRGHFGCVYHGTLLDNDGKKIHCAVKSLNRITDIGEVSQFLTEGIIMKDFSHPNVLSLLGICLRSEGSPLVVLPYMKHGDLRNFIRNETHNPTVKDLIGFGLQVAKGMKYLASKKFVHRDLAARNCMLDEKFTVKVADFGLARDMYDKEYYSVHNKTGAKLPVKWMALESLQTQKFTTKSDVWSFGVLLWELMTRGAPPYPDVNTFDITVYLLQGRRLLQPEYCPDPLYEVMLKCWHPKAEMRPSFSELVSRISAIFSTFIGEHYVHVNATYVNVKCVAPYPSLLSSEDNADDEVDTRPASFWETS
Outline: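 Hits from a 25 uM duplicate screen were retested in concentration series up to 50 uM. Enzyme activity was measured by fluorescence after electrophoretic separation of product from substrate, 1 h after compound addition, relative to DMSO.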

Row | SMILES | outcome | AC50
14 | Clc1cccc(Cl)c1Cl | inactive | 
15 | O=C(N[C@H]1CN2CCC1CC2)c1ccc2c(c1)OCCO2 | inactive | 
16 | CCCCCCCCCCCCc1cccc(S(=O)(=O)O)c1 |  | 17.8 µM (active)
17 | N#Cc1cccnc1 | inactive | 
18 | CC(C)O.CC(C)O.OCCN(CCO)CCO.OCCN(CCO)CCO.[Ti] |  | 25 µM (active)
19 | CCCCCCCCCCCCOS(=O)(=O)O |  | 25.4 µM (active)

target: human Mitogen- and Stress-activated Protein Kinase-1 (Msk1), RPS6KA5 (gene 9252) (UniProt O75582); test: NVS_ENZ_hMsk1: NovaScreen (NVS) Enzymatic Assay for human Mitogen- and Stress-activated Protein Kinase-1 (Msk1) (AID 2283187)
Sequence (O75582 whole entry, looked up): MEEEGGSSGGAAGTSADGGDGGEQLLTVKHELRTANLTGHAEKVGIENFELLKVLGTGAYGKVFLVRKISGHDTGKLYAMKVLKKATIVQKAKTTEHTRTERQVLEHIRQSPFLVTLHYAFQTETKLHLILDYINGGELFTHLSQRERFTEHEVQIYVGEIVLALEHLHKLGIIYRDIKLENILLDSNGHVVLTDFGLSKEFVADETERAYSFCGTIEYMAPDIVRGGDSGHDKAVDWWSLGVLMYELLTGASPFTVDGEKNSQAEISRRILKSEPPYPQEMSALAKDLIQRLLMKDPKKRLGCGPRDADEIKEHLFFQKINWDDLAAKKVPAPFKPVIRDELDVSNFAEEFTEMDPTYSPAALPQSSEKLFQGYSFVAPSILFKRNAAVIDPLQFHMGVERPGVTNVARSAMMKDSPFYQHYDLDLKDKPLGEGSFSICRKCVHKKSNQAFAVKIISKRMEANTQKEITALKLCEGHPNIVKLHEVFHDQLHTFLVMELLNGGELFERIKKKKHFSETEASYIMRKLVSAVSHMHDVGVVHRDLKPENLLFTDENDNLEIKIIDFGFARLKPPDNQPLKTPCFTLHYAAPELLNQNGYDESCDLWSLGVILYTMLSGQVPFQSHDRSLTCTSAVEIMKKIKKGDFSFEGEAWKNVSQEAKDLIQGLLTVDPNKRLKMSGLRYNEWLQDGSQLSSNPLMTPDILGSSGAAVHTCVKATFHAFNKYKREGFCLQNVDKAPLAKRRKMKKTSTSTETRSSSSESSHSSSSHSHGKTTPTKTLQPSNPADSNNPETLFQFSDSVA
Outline: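 Chemicals first run in duplicate at 25 uM, with actives followed up in singleton concentration series to 50 uM maximum. Enzyme activity came from substrate/product mobility-shift separation with fluorescence detection after 1 h incubation of the recombinant protein.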

Row | SMILES | outcome | AC50
20 | Clc1cccc(Cl)c1Cl | inactive | 
21 | CCCCCCCCCCCCc1cccc(S(=O)(=O)O)c1 |  | 25.2 µM (active)
22 | CC(C)O.CC(C)O.OCCN(CCO)CCO.OCCN(CCO)CCO.[Ti] |  | 0.109 µM (active)

target: human NIMA (Never In Mitosis Gene A)-Related Kinase 2 (NEK2), NEK2 (gene 4751) (UniProt P51955); test: NVS_ENZ_hNEK2: NovaScreen (NVS) Enzymatic Assay for human NIMA (Never In Mitosis Gene A)-Related Kinase 2 (NEK2) (AID 2283188)
Outline: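 Compounds were first screened in duplicate at 25 uM, with actives followed up in concentration series. Recombinant NEK2 activity, cell-free, was read 1 h after dosing by fluorescence intensity after mobility-shift separation. Signal loss was scored against DMSO.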

Row | SMILES | outcome | AC50
23 | Clc1cccc(Cl)c1Cl | inactive | 
24 | CCCCCCCCCCCCc1cccc(S(=O)(=O)O)c1 |  | 12.2 µM (active)
25 | N#Cc1cccnc1 | inactive | 
26 | CC(C)O.CC(C)O.OCCN(CCO)CCO.OCCN(CCO)CCO.[Ti] |  | 17.5 µM (active)

target: human p21 Activated Kinase 4 (PAK4), PAK4 (gene 10298) (UniProt O96013); test: NVS_ENZ_hPAK4: NovaScreen (NVS) Enzymatic Assay for human p21 Activated Kinase 4 (PAK4) (AID 2283189)
Sequence (O96013 whole entry, looked up): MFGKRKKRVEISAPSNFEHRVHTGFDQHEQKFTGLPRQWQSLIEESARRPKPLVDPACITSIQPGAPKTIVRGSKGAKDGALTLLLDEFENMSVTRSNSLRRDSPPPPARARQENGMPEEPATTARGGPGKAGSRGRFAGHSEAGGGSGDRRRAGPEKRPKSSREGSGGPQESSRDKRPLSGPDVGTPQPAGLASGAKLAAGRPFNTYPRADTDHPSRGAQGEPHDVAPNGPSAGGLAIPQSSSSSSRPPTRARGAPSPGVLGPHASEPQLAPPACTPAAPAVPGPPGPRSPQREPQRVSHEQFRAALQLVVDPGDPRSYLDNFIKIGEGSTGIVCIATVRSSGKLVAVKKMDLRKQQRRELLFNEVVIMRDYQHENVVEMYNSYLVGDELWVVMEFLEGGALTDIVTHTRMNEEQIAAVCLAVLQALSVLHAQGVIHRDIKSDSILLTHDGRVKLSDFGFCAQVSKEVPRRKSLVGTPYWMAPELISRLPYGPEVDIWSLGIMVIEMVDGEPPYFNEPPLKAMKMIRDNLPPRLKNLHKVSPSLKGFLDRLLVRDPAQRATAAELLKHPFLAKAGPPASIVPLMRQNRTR
Outline: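 Extracted PAK4 enzyme activity read by fluorescence with mobility-shift separation 1 h after chemical addition. Duplicate single-concentration screen at 25 uM, DMSO as negative control.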

Row | SMILES | outcome | AC50
27 | Clc1cccc(Cl)c1Cl | inactive | 
28 | CN(C)C(=S)S | inactive | 
29 | O=C(N[C@H]1CN2CCC1CC2)c1ccc2c(c1)OCCO2 | inactive | 
30 | COc1nn(C(=O)NS(=O)(=O)c2ccccc2OC(F)(F)F)c(=O)n1C |  | 17.4 µM (active)
31 | N#Cc1cccnc1 | inactive | 
32 | CC(C)O.CC(C)O.OCCN(CCO)CCO.OCCN(CCO)CCO.[Ti] |  | 0.00229 µM (active)
33 | CCCCCCCCCCCCOS(=O)(=O)O | inactive | 

target: human Matrix Metalloproteinase-9 (MMP9), MMP9 (gene 4318) (UniProt P14780); test: NVS_ENZ_hMMP9: NovaScreen (NVS) Enzymatic Assay for human Matrix Metalloproteinase-9 (MMP9) (AID 2283190);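 further: cell-free recombinant MMP9 protease activity read by fluorescent substrate signal; active means inhibition seen as loss of fluorescence signal versus DMSO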
Sequence (P14780 whole entry, looked up): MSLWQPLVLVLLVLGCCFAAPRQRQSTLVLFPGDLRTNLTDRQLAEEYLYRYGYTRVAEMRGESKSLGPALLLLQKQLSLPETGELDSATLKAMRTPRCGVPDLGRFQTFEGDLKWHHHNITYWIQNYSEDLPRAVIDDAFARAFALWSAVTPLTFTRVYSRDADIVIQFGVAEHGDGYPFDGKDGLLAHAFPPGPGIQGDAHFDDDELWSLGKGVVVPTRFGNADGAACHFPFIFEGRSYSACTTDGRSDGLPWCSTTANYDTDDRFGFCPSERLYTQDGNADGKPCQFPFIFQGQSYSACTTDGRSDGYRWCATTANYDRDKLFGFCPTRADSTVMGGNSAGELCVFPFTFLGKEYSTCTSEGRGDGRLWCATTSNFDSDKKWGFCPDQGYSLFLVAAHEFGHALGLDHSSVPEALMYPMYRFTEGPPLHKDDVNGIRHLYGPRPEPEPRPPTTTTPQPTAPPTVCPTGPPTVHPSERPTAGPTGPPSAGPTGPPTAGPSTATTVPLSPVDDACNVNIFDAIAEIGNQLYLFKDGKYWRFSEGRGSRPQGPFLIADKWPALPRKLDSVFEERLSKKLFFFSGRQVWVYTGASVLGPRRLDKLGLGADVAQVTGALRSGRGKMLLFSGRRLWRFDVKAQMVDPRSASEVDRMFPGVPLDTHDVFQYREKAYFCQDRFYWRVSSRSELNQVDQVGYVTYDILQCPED
Outline: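 Screening concentration 25 uM, duplicate wells, then dose series for confirmation. Cell-free enzymatic reaction measured by fluorescence intensity 1 h post-dosing; decreased signal versus DMSO taken as activity.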

Row | SMILES | AC50 | outcome
34 | CC(C)(C#N)N=NC(C)(C)C#N | 6.44 µM (active) | 
35 | CC(C)(c1ccccc1)c1cc(-n2nc3ccccc3n2)c(O)c(C(C)(C)c2ccccc2)c1 | 1.24 µM (active) | 
36 | OC[P+](CO)(CO)CO | 1.27 µM (active) and 3.16 µM (active) | 
37 | CC1(C)[C@H](C(=O)O[C@H](C#N)c2cccc(Oc3ccccc3)c2)[C@@H]1/C=C(\Cl)C(F)(F)F | 7.08 µM (active) | 
38 | CCOP(=O)(OCC)OC(=CCl)c1ccc(Cl)cc1Cl | 22.8 µM (active) | 
39 | BrCCCCBr | 15.3 µM (active) | 
40 | [Cl][Sn]([c]1ccccc1)([c]1ccccc1)[c]1ccccc1 |  | inactive
41 | Oc1c(Br)cc(Br)cc1Br |  | inactive
42 | CCCCN(CCCC)C(=S)[S-].CCCCN(CCCC)C(=S)[S-].[Ni+2] | 12.5 µM (active) | 
43 | CC(C)(C)c1cc([N+](=O)[O-])cc(C(C)(C)C)c1O | 1.64 µM (active) | 
44 | C#CCOC(=O)/C=C(C)/C=C/CC(C)CCCC(C)C (stereo unspecified) | 7.1 µM (active) | 
45 | C[N+](C)(C)Cc1ccccc1 | 8.55 µM (active) and 5.15 µM (active) | 

target: cAMP-dependent protein kinase catalytic subunit alpha (Homo sapiens) (UniProt P17612); test: NVS_ENZ_hPKA: NovaScreen (NVS) Enzymatic Assay for human Protein Kinase A (PKA) (AID 2283192)
Outline: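 Cell-free kinase activity read by fluorescence after mobility-shift separation of substrate and product, 1 h post-dosing. Single-concentration duplicate screen (25 uM) preceded singleton concentration series (top 50 uM); loss of signal versus DMSO.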

Row | SMILES | outcome | AC50
46 | CN(C)C(=S)S | inactive | 
47 | O=C(N[C@H]1CN2CCC1CC2)c1ccc2c(c1)OCCO2 | inactive | 
48 | CCCCCCCCCCCCc1cccc(S(=O)(=O)O)c1 |  | 29.9 µM (active)
49 | N#Cc1cccnc1 | inactive | 
50 | CC(C)O.CC(C)O.OCCN(CCO)CCO.OCCN(CCO)CCO.[Ti] |  | 0.00229 µM (active)

target: human Phosphodiesterase 5 (PDE5), PDE5A (gene 8654) (UniProt O76074); test: NVS_ENZ_hPDE5: NovaScreen (NVS) Enzymatic Assay for human Phosphodiesterase 5 (PDE5) (AID 2283194)
Outline: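 Screening began in duplicate at 25 uM, with actives taken into concentration-response. Enzyme activity of recombinant PDE5 toward its substrate was measured at 1 h by fluorescence mobility-shift detection, relative to DMSO controls.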

Row | SMILES | outcome | AC50
51 | CC1(C)[C@H](C(=O)O[C@H](C#N)c2cccc(Oc3ccccc3)c2)[C@@H]1/C=C(\Cl)C(F)(F)F | inactive | 
52 | CCCCCCCCCCCCc1cccc(S(=O)(=O)O)c1 |  | 14.7 µM (active)
53 | N#Cc1cccnc1 |  | 40.8 µM (active)

target: human Phosphodiesterase 10 (PDE10), PDE10A (gene 10846) (UniProt Q9Y233); test: NVS_ENZ_hPDE10: NovaScreen (NVS) Enzymatic Assay for human Phosphodiesterase 10 (PDE10) (AID 2283195)
Outline: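 Biochemical single-readout PDE10A assay, cell-free, extracted protein. Compounds first screened at 25 uM in duplicate, hits then titrated to 50 uM max. Activity measured after 1 h; loss-of-signal fitted against DMSO negative control.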

Row | SMILES | AC50 | outcome
54 | OC[P+](CO)(CO)CO | 9.04 µM (active) | 
55 | CC1(C)[C@H](C(=O)O[C@H](C#N)c2cccc(Oc3ccccc3)c2)[C@@H]1/C=C(\Cl)C(F)(F)F |  | inactive
56 | BrCCCCBr | 4.81 µM (active) | 
57 | O=C(N[C@H]1CN2CCC1CC2)c1ccc2c(c1)OCCO2 |  | inactive
58 | COc1ccccc1N |  | inactive

target: human Protein Tyrosine Phosphatase Non-receptor Type 1 (PTPN1), PTPN1 (gene 5770) (UniProt P18031); test: NVS_ENZ_hPTPN1: NovaScreen (NVS) Enzymatic Assay for human Protein Tyrosine Phosphatase Non-receptor Type 1 (PTPN1) (AID 2283201)
Sequence (P18031 whole entry, looked up): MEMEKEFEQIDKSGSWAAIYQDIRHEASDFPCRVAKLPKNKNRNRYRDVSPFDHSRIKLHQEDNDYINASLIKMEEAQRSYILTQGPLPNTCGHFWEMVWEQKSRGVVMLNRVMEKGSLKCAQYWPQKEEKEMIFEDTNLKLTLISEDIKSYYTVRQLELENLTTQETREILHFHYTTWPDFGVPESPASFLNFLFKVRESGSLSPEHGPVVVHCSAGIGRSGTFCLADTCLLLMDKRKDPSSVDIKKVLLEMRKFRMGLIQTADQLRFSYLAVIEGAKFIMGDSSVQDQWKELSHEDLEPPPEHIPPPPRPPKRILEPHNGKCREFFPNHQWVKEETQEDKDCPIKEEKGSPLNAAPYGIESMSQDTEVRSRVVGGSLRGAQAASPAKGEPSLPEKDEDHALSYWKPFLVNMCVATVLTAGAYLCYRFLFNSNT
Outline: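 Chemicals were first tested in duplicate at 25 uM, and those passing threshold went on to singleton concentration series topping at 50 uM. Recombinant enzyme, specific substrate, product separated by mobility shift, fluorescence read at 1.33 h; activity loss relative to DMSO.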

Row | SMILES | AC50 | outcome
59 | CCCCCCCCCCCCc1cccc(S(=O)(=O)O)c1 | 14.8 µM (active) | 
60 | N#Cc1cccnc1 |  | inactive
61 | CC(C)O.CC(C)O.OCCN(CCO)CCO.OCCN(CCO)CCO.[Ti] | 0.00438 µM (active) | 
